Laboratory results: PubChem BioAssay (NCATS)
Inconclusive results are not listed. Entries that show only a call come without a potency. Unmarked numbers belong to inactive results. Calls of active or inactive are those of the source. Calls come from the whole dose curve; as a rule, active = well fitted curve in the direction sought with a large enough effect; inconclusive = small, poorly fitted or top-dose-only effect, or another doubt; inactive = no such curve, though single readings can be large; an effect the other way counts as inactive or inconclusive.

Tests used:
HEK293 = assay: Cytotoxic Profiling of Annotated Libraries Using Quantitative High-Throughput Screening (AID 1296008); details: Five cell lines viability, CellTiter-Glo ATP luminescence, 48-72 h; max response: stronger effect = lower value; note: nearly all actives have a fitted effect of over 60% in size; note: potency is the fitted concentration of half-maximal effect
How it was run: (§1)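 Cytotoxicity was measured as CellTiter-Glo ATP luminescence, read after 10 min at room temperature. Compound treatment of the cells lasted 48 or 72 hr at 37 degrees Celsius in a qHTS format.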

HaCat = assay: as above; details: Five cell lines viability, CellTiter-Glo ATP luminescence, 48-72 h; max response: stronger effect = lower value
How it was run: as §1

KB-3-1 = assay: as above; details: Five cell lines viability, CellTiter-Glo ATP luminescence, 48-72 h; max response: stronger effect = lower value
How it was run: as §1

NIH3T3 = assay: as above; details: Five cell lines viability, CellTiter-Glo ATP luminescence, 48-72 h; max response: stronger effect = lower value
How it was run: as §1

C33A = assay: Primary qHTS to identify gynecologic anti-cancer compounds using libraries of approved drugs and bioactive compounds (AID 1345084); details: Gynecologic cancer cell panel viability, ATPlite luminescence, 48 h; series mostly up to 57.5 µM; note: nearly all actives have a fitted effect of over 55% in size
How it was run: (§2)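 48 h compound exposure at 37 C, 5% CO2; five-point qHTS. ATPlite luminescence readout of cell ATP.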

CAOV3 = assay: as above; details: Gynecologic cancer cell panel viability, ATPlite luminescence, 48 h; series mostly up to 57.5 µM
How it was run: as §2

CASKI = assay: as above; details: Gynecologic cancer cell panel viability, ATPlite luminescence, 48 h; series mostly up to 57.5 µM
How it was run: as §2

Es-2 = assay: as above; details: Gynecologic cancer cell panel viability, ATPlite luminescence, 48 h; series mostly up to 57.5 µM
How it was run: as §2

HeLa = assay: as above; details: Gynecologic cancer cell panel viability, ATPlite luminescence, 48 h; series mostly up to 57.5 µM
How it was run: as §2

Hek293T = assay: as above; details: Gynecologic cancer cell panel viability, ATPlite luminescence, 48 h, control line for the selectivity index; series mostly up to 57.5 µM
How it was run: as §2

JEG-3 = assay: as above; details: Gynecologic cancer cell panel viability, ATPlite luminescence, 48 h; series mostly up to 57.5 µM
How it was run: as §2

Question: Which max response (HEK293) does the source give for `O=[N+]([O-])c1cn2c(n1)OCC(OCc1ccc(OC(F)(F)F)cc1)C2` (stereo not drawn) here?
Answer: -14.5%

Question: What about the max response (HaCat) of the same compound?
Answer: -6.12%

Question: And the max response (KB-3-1)?
Answer: -10.4%

Question: And the max response (NIH3T3)?
Answer: 0.653%

Question: And the Potency (C33A)?
Answer: inactive

Question: What about the Potency (CAOV3) of the same compound?
Answer: inactive

Question: And the Potency (CASKI)?
Answer: inactive

Question: And the Potency (Es-2)?
Answer: inactive

Question: And the Potency (HeLa)?
Answer: inactive

Question: What about the Potency (Hek293T) of the same compound?
Answer: inactive

Question: What about the Potency (JEG-3) of the same compound?
Answer: inactive

Question: `C=C1C(=O)O[C@@H]2C[C@H](C)[C@@]3(O)C=C(C(C)=O)[C@]4(CC3C[C@H]12)C(=O)O[C@H]1C[C@@H](C)C(CCC(C)=O)=CC[C@H]14` (stereo partly drawn) was tested. Which max response (HEK293) did it give?
Answer: -5.38%

Question: And the max response (HaCat)?
Answer: -0.117%

Question: What about the outcome (KB-3-1) of the same compound?
Answer: inactive

Question: And the max response (NIH3T3)?
Answer: -0.126%

Question: What about the Potency (C33A) of the same compound?
Answer: inactive

Question: And the Potency (CAOV3)?
Answer: inactive

Question: What about the Potency (CASKI) of the same compound?
Answer: inactive

Question: What about the Potency (Es-2) of the same compound?
Answer: inactive

Question: What about the Potency (HeLa) of the same compound?
Answer: inactive

Question: What about the Potency (Hek293T) of the same compound?
Answer: inactive

Question: And the Potency (JEG-3)?
Answer: inactive

Question: What does the source list for `CC1CCC2(C(=O)O)CCC3(C)C(=CCC4C5(C)CCC(O)C(C)(CO)C5CCC43C)C2C1(C)O` (stereo not drawn)?
Answer: max response (HEK293): -24.2%; max response (HaCat): 1.16%; max response (KB-3-1): -0.678%; max response (NIH3T3): 1.81%; Potency (C33A): inactive; Potency (CAOV3): inactive; Potency (CASKI): inactive; Potency (Es-2): inactive; Potency (HeLa): inactive; Potency (Hek293T): inactive; Potency (JEG-3): inactive

Question: `CCN(CC)Cc1ccc(C(=O)N(CCc2ccccc2OC)[C@@H]2CCNC2)cc1` was tested. Which Potency (HEK293) did it give?
Answer: 5.63 µM (active)

Question: And the max response (HaCat)?
Answer: -4.71%

Question: What about the Potency (KB-3-1) of the same compound?
Answer: 3.99 µM (active)

Question: And the Potency (NIH3T3)?
Answer: 2.52 µM (active)

Question: What about the Potency (C33A) of the same compound?
Answer: inactive

Question: What about the Potency (CAOV3) of the same compound?
Answer: inactive

Question: What about the Potency (CASKI) of the same compound?
Answer: inactive

Question: And the Potency (Es-2)?
Answer: inactive

Question: What about the Potency (HeLa) of the same compound?
Answer: inactive

Question: What about the Potency (Hek293T) of the same compound?
Answer: inactive

Question: And the Potency (JEG-3)?
Answer: inactive

Question: For `C/C1=C\CCC2=C[C@@H](OC2=O)c2c(C)coc2C1`, which max response (HEK293) is on record?
Answer: -3.99%

Question: What about the max response (HaCat) of the same compound?
Answer: -3.91%

Question: And the max response (KB-3-1)?
Answer: 2.55%

Question: And the max response (NIH3T3)?
Answer: -21.8%

Question: What about the Potency (C33A) of the same compound?
Answer: inactive

Question: And the Potency (CAOV3)?
Answer: inactive

Question: What about the Potency (CASKI) of the same compound?
Answer: inactive

Question: What about the Potency (Es-2) of the same compound?
Answer: inactive

Question: What about the Potency (HeLa) of the same compound?
Answer: inactive

Question: And the Potency (Hek293T)?
Answer: inactive

Question: What about the Potency (JEG-3) of the same compound?
Answer: inactive

Question: Which max response (HEK293) does the source give for `COc1c2c(c(C)c3c1C(=O)OC3)O[C@@]1(C)CC(O)C(C(C)(C)O)[C@](C)(CCC(=O)O)[C@H]1C2` (stereo partly drawn) here?
Answer: 4.24%

Question: And the max response (HaCat)?
Answer: 2%

Question: What about the outcome (KB-3-1) of the same compound?
Answer: inactive

Question: And the max response (NIH3T3)?
Answer: -2.21%

Question: What about the Potency (C33A) of the same compound?
Answer: inactive

Question: And the Potency (CAOV3)?
Answer: inactive

Question: And the Potency (CASKI)?
Answer: inactive

Question: What about the Potency (Es-2) of the same compound?
Answer: inactive

Question: What about the Potency (HeLa) of the same compound?
Answer: inactive

Question: What about the Potency (Hek293T) of the same compound?
Answer: inactive

Question: And the Potency (JEG-3)?
Answer: inactive

Question: What does the source list for `COc1ccc([C@@]2(O)c3c(ccc4c3OC(C)(CCC=C(C)C)C=C4)NC(=O)[C@@H]2OC)cc1` (stereo partly drawn)?
Answer: max response (HEK293): -3.72%; max response (HaCat): 1.02%; max response (KB-3-1): 4.57%; max response (NIH3T3): -14.3%; Potency (C33A): inactive; Potency (CAOV3): inactive; Potency (CASKI): inactive; Potency (Es-2): inactive; Potency (HeLa): inactive; Potency (Hek293T): inactive; Potency (JEG-3): inactive

Question: Which max response (HEK293) does the source give for `Cn1ncnc1COc1nn2c(-c3cc(F)ccc3F)nnc2cc1C(C)(C)C` here?
Answer: 0.514%

Question: What about the max response (HaCat) of the same compound?
Answer: -21.7%

Question: What about the max response (KB-3-1) of the same compound?
Answer: 8.68%

Question: And the max response (NIH3T3)?
Answer: -2.09%

Question: And the Potency (C33A)?
Answer: inactive

Question: And the Potency (CAOV3)?
Answer: inactive

Question: What about the Potency (CASKI) of the same compound?
Answer: inactive

Question: What about the Potency (Es-2) of the same compound?
Answer: inactive

Question: What about the Potency (HeLa) of the same compound?
Answer: inactive

Question: What about the Potency (Hek293T) of the same compound?
Answer: inactive

Question: What about the Potency (JEG-3) of the same compound?
Answer: inactive

Question: How did the max response (HEK293) turn out when `O=C(OCC1=CC(O)C2C=CO[C@@H](O[C@@H]3O[C@H](CO)[C@@H](O)[C@H](O)[C@H]3O)C12)c1ccccc1` (stereo partly drawn) was run?
Answer: -4.16%

Question: And the max response (HaCat)?
Answer: 1.81%

Question: What about the max response (KB-3-1) of the same compound?
Answer: 2.99%

Question: And the max response (NIH3T3)?
Answer: 1.21%

Question: And the Potency (C33A)?
Answer: inactive

Question: And the Potency (CAOV3)?
Answer: inactive

Question: What about the Potency (CASKI) of the same compound?
Answer: inactive

Question: What about the Potency (Es-2) of the same compound?
Answer: inactive

Question: And the Potency (HeLa)?
Answer: inactive

Question: What about the Potency (Hek293T) of the same compound?
Answer: inactive

Question: What about the Potency (JEG-3) of the same compound?
Answer: inactive

Question: With `O=C(O)Cc1ccc2oc(-c3ccc(NC(=O)/C=C/c4ccc(Br)cc4)c(F)c3)nc2c1` as the compound, how does the max response (HEK293) read?
Answer: -7.74%

Question: And the max response (HaCat)?
Answer: 2.81%

Question: And the max response (KB-3-1)?
Answer: 0.378%

Question: And the max response (NIH3T3)?
Answer: 1.97%

Question: And the Potency (C33A)?
Answer: inactive

Question: And the Potency (CAOV3)?
Answer: inactive

Question: What about the Potency (CASKI) of the same compound?
Answer: inactive

Question: And the Potency (Es-2)?
Answer: inactive

Question: And the Potency (HeLa)?
Answer: inactive

Question: And the Potency (Hek293T)?
Answer: inactive

Question: What about the Potency (JEG-3) of the same compound?
Answer: inactive

Question: With `COc1cc(C2Oc3c(OC)cc(CCCO)cc3C2CO)ccc1O[C@H]1O[C@H](C)[C@@H](O)[C@H](O)[C@@H]1O` (stereo partly drawn) as the compound, how does the max response (HEK293) read?
Answer: -0.663%

Question: And the max response (HaCat)?
Answer: -14.3%

Question: And the max response (KB-3-1)?
Answer: -4.42%

Question: And the max response (NIH3T3)?
Answer: 2.77%

Question: And the Potency (C33A)?
Answer: inactive

Question: And the Potency (CAOV3)?
Answer: inactive

Question: And the Potency (CASKI)?
Answer: inactive

Question: And the Potency (Es-2)?
Answer: inactive

Question: What about the Potency (HeLa) of the same compound?
Answer: inactive

Question: And the Potency (Hek293T)?
Answer: inactive

Question: What about the Potency (JEG-3) of the same compound?
Answer: inactive

Question: `CC1OC(OC2C(OC3C(O[C@H]4CC[C@@]5(C)C(CC[C@]6(C)C5C(=O)C=C5C7CC(C)(C)CC(O)[C@]7(C)CC[C@]56C)C4(C)C)OC(C(=O)O)C(O)C3O)OCC(O)C2O)C(O)C(O)C1O` (stereo partly drawn) was tested. Which max response (HEK293) did it give?
Answer: 2.13%

Question: What about the max response (HaCat) of the same compound?
Answer: -1.72%

Question: And the max response (KB-3-1)?
Answer: -2.68%

Question: And the max response (NIH3T3)?
Answer: -3.29%

Question: And the activity change, negative = cytotoxicity (C33A)?
Answer: -11.1% [at 11.6 µM]

Question: And the activity change, negative = cytotoxicity (CAOV3)?
Answer: -11.1% [at 11.6 µM]

Question: What about the activity change, negative = cytotoxicity (CASKI) of the same compound?
Answer: -7.33% [at 11.6 µM]

Question: What about the activity change, negative = cytotoxicity (Es-2) of the same compound?
Answer: -2.72% [at 11.6 µM]

Question: And the activity change, negative = cytotoxicity (HeLa)?
Answer: 6.46% [at 11.6 µM]

Question: And the activity change, negative = cytotoxicity (Hek293T)?
Answer: -13.7% [at 11.6 µM]

Question: What about the activity change, negative = cytotoxicity (JEG-3) of the same compound?
Answer: -7.16% [at 11.6 µM]

Question: `CC(=O)c1c(O)cc(O[C@@H]2O[C@H](CO)[C@@H](O)[C@H](O)[C@H]2O)cc1O` was tested. Which max response (HEK293) did it give?
Answer: 1.76%

Question: And the max response (HaCat)?
Answer: -1.69%

Question: And the outcome (KB-3-1)?
Answer: inactive

Question: What about the max response (NIH3T3) of the same compound?
Answer: 1.77%

Question: What about the Potency (C33A) of the same compound?
Answer: inactive

Question: What about the Potency (CAOV3) of the same compound?
Answer: inactive

Question: And the Potency (CASKI)?
Answer: inactive

Question: And the Potency (Es-2)?
Answer: inactive

Question: And the Potency (HeLa)?
Answer: inactive

Question: And the Potency (Hek293T)?
Answer: inactive

Question: And the Potency (JEG-3)?
Answer: inactive
